Assay results published in PubChem BioAssay.
Unmarked numbers belong to inactive results. The source made the active and inactive calls.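 How the source made its calls, unless noted: active means inhibition above 50%; inactive means the rest.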

Assay: antimalarial activity against Dd2 strain (AID 2302;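 active means growth inhibition above 50% at the single 2 µM test dose, taken to imply half-maximal potency below 2 µM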;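 further: 0% = DMSO untreated growth and 100% = chloroquine plus artemisinin killed control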)
Details: P. falciparum Dd2 in RBCs, LDH growth readout, 72 h; at 2 µM; stronger effect = higher value

In the case of `CC(Cc1ccc(OCCN2CCN(c3cccc(C(F)(F)F)c3)CC2)cc1)NCC(O)c1cccc(C(F)(F)F)c1` (stereo not given), the growth inhibition is reported as 91% (active).
In the case of `COC(=O)C(=C(C)C)N1C(=O)[C@@H](NC(=O)OCc2ccccc2)[C@H]1SS[C@@H]1[C@H](NC(=O)OCc2ccccc2)C(=O)N1C(C(=O)OC)=C(C)C`, the growth inhibition is reported as 96% (active).
In the case of `CNCCNCc1ccc(-c2ccc(-c3nc4ccc(F)cc4[nH]3)cc2)cc1`, the growth inhibition is reported as 97% (active).
With `CC(C)C1=CC(=NOS(=O)(=O)c2ccccc2)C=C(C(C)C)C1=O` the growth inhibition was 74% (active).
In the case of `c1ccc(-c2ccc(-c3csc(Nc4ccncc4)n3)cc2)cc1`, the growth inhibition is reported as 97% (active).
With `CC[C@H]1CN(CCCC(=O)c2ccccc2)CC[C@H]1CCCc1ccnc2ccc(OC(=O)c3ccccc3)cc12` the growth inhibition was 68% (active).
In the case of `Cn1cncc1-c1ccc2ncnc(Nc3ccc(OCc4ccccc4)cc3)c2c1`, the growth inhibition is reported as 99% (active).

First: COCc1nc(N)nc(N)c1-c1ccc(Cl)c(Cl)c1
Second: O=C(/C=C/c1ccc(Cl)c(Cl)c1)NC1CCC(CN2CCC(c3cc4ccccc4[nH]3)CC2)CC1 (stereo not given)
The growth inhibition of the first is higher: 1% for the first, -7% for the second.

For `O=C(Cc1ccc([N+](=O)[O-])cc1)N1CCc2cc3nccc(N4CCN5CCC[C@H]5C4)c3cc21`, the growth inhibition was 7%.

Assay: HepG2 cytotoxicity, primary screen, cytotoxicity control for P. falciparum antimalarial project, cell-based, ATP luminescence (AID 2303);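 further: 0% = DMSO wells and 100% = digitonin-killed cells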
Details: HepG2 viability, 24-48 h, at 10 µM, stronger effect = higher value

First: Cc1cccc2[nH]c(-c3cccc(-c4ccc(NC(=O)Cc5cnc[nH]5)cc4)c3)nc12
Second: c1cncc(CCNCc2ccc(-c3cccc(-c4nc5ccccc5[nH]4)c3)cc2)c1
The inhibition of the first is lower: 4% for the first, 39% for the second.

First: Fc1ccc(-c2nc(NCc3cccc(C(F)(F)F)c3)nn2-c2cccc(C(F)(F)F)c2)cc1C(F)(F)F
Second: CC(Cc1ccc(OCCN2CCN(c3cccc(C(F)(F)F)c3)CC2)cc1)NCC(O)c1cccc(C(F)(F)F)c1 (stereo not given)
The inhibition of the first is lower: 2% for the first, 11% for the second.

First: Cc1cnc(NC(=O)c2cn(-c3ccccc3)nc2-c2cccs2)s1
Second: Cc1cc(N[C@@H](Cc2ccccc2)C(=O)NCc2cccs2)nc(NCCOc2ccccc2)n1
The inhibition of the first is lower: -5% for the first, 2% for the second.

First: CCN(CC)CCNC(=O)c1ccc(NC(=O)c2oc3c(Cl)cccc3c2C)cc1
Second: CC(C)(C)c1ccc(-c2ccccc2CNC(=O)c2cccc(O)c2)cc1
The inhibition of the first is higher: 24% for the first, 3% for the second.

Going from `Cc1cc(N[C@@H](Cc2ccccc2)C(=O)NCCc2ccccc2)nc(NCc2ccccc2C)n1` to `CC[C@H]1CN(CCCC(=O)c2ccccc2)CC[C@H]1CCCc1ccnc2ccc(OC(=O)c3ccccc3)cc12`, the inhibition falls from 37% to 28%.

First: COc1cc(NC(=O)c2c(-c3c(Cl)cccc3Cl)noc2C)c(OC)cc1Cl
Second: COc1ccc(C=NNc2cc(C)nc3ccccc23)cc1OC
The inhibition of the first is lower: 4% for the first, 19% for the second.

Going from `CN(C)CCCNCCS(=O)(=O)c1cccc(Nc2ccc(-c3cccc(N(C)C)c3)cn2)c1` to `CNCCNCc1ccc(-c2ccc(-c3nc4ccc(F)cc4[nH]3)cc2)cc1`, the inhibition rises from 19% to 30%.

Compared with `COc1cc(SC)c(Br)cc1-c1nc2ccncc2[nH]1`, `COc1ccc(-c2cncc3ccc(C(=O)NCc4ccncc4)nc23)cc1` is higher in inhibition: 5% for the first, 25% for the second.

First: Cc1cc(N2CCN(C3CCCCC3)CC2)nc2cccc(O)c12
Second: O=C(Cc1ccc([N+](=O)[O-])cc1)N1CCc2cc3nccc(N4CCN5CCC[C@H]5C4)c3cc21
The inhibition of the first is higher: 12% for the first, -7% for the second.

Going from `CCCCCCn1c(Sc2ccc(C#N)c([N+](=O)[O-])c2)nnc1-c1ccc(OC)cc1` to `COc1ccc2nccc([C@@H](O)CN3CCC(NCc4cc5cc([N+](=O)[O-])ccc5[nH]4)CC3)c2c1`, the inhibition rises from 19% to 29%.

Compared with `CCOC(=O)C(CO)NC(=O)c1ccc([N+](=O)[O-])o1` (stereo not given), `Cc1cc(C(=O)NCc2ccc(-c3c(C)noc3C)cc2)n(-c2ccc(Cl)cc2)n1` is higher in inhibition: -5% for the first, -1% for the second.

Compared with `COc1ccc2nccc([C@@H](O)CN3CCC(NC(=O)c4cc5ccccc5[nH]4)CC3)c2c1`, `COc1ccc2ncc(C#N)c(CCN3CCC(NCc4ccc5c(c4)OCCO5)CC3)c2c1` is lower in inhibition: 19% for the first, 12% for the second.

Compared with `COc1ccc(-c2cccc(NC(=O)c3ccc(C#N)cc3)c2)cc1CN1CCCN(C)CC1`, `O=C(Nc1cccc(CN2CCCN(Cc3ccc(O)cc3)CC2)c1)c1ccc(-c2ccccc2)cc1` is higher in inhibition: 22% for the first, 33% for the second.

First: Cc1nccc2c(NC(=O)N[C@@H]3CCN(c4ncc(C(F)(F)F)cc4Br)C3)cccc12
Second: COc1cc(Nc2nccc(N3CCC(NC(=O)c4cc5ccccc5s4)C3)n2)cc(OC)c1OC (stereo not given)
The inhibition of the first is higher: 21% for the first, 2% for the second.

Going from `CN(C)CCOC(=O)C1(O)CCC2CC1C2(C)C` (stereo not given) to `COC(=O)C(=C(C)C)N1C(=O)[C@@H](NC(=O)OCc2ccccc2)[C@H]1SS[C@@H]1[C@H](NC(=O)OCc2ccccc2)C(=O)N1C(C(=O)OC)=C(C)C`, the inhibition rises from 10% to 18%.

Going from `O=C(Cn1c(=O)cnc2ccccc21)Nc1cccc(C(=O)Nc2cccc(C(F)(F)F)c2)c1` to `Cn1cncc1-c1ccc2ncnc(Nc3ccc(OCc4ccccc4)cc3)c2c1`, the inhibition rises from -12% to 4%.

Compared with `COCc1nc(N)nc(N)c1-c1ccc(Cl)c(Cl)c1`, `O=C(/C=C/c1ccc(Cl)c(Cl)c1)NC1CCC(CN2CCC(c3cc4ccccc4[nH]3)CC2)CC1` (stereo not given) is higher in inhibition: 4% for the first, 19% for the second.

First: CC(C)C1=CC(=NOS(=O)(=O)c2ccccc2)C=C(C(C)C)C1=O
Second: c1ccc(-c2ccc(-c3csc(Nc4ccncc4)n3)cc2)cc1
The inhibition of the first is lower: 23% for the first, 30% for the second.

For `COc1ccc(C=C2SC(=O)NC2=Nc2ccccc2)c(OC)c1`, the inhibition was 51% (active).
For `COc1cc(CNCCCCCCNCc2cc(OC)cc3ccccc23)c2ccccc2c1`, the inhibition was 57% (active).
For `CN1CCN(CC2(Nc3nccc(NCc4ccc(Cl)cc4Cl)n3)CCCCC2)CC1`, the inhibition was 98% (active).
With `C(=N\Nc1nccc2sc(-c3cccnc3)cc12)/c1ccncc1` the inhibition was 65% (active).
